According to PubChem BioAssay (EPA / NIEHS):
Calls of active or inactive are those of the source. How the source made its calls: active means hit-call score of the fitted dose curve at least 0.9, where 1 is the maximum; inactive means score below 0.9.

These compounds were tested on ABC Transporter (ABCB11), ABCB11 (gene 8647) (assay: LTEA_HepaRG_ABCB11: Life Technologies and Expression Analysis (LTEA) Assay for ABC Transporter (ABCB11) using HepaRG (AID 2283463)). Conditions: mRNA level, 48 h; actives raise or lower the signal.
Protocol: LTEA_HepaRG is a cell based, multiplexed-readout assay that uses HepaRG, a human liver cell line, with measurements taken at 48 hours after chemical dosing on a 96-well plate.LTEA_HepaRG_ABCB11 is one of 102 assay component(s) measured in the LTEA HepaRG cell culture assay. It is a marker of Steatosis/NR mediated transport.Data from the assay component LTEA_HepaRG_ABCB11 was analyzed into 1 endpoint. This assay endpoint, LTEA_HepaRG_ABCB11, was analyzed with bidirectional fitting relative to DMSO as the negative control and baseline of activity. Using a type of inducible reporter, measures of mRNA induction for gain or loss-of-signal activity can be used to understand regulation of transcription factor activity. To generalize the intended target to other relatable targets, this assay endpoint is annotated to the transporter intended target family, where the subfamily is ABC transporter.
A total of 1060 chemcials from the ToxCast library were tested in eight-point concentration-response experiments. Cell culture and cytotoxicity assays were conducted at Thermo Fisher Scientific's Custom Services facility (Madison, WI). A single lot of human HepaRG cells (Thermo Fisher Scientific, Frederick, MD) was used for the cell culture experiments. 96-well format collagen type I coated plates of human HepaRG cells were prepared using established methods. Briefly, cryopreserved HepaRG cells were thawed, plated at a density of approximately 100,000 cells/well in HepaRG Thaw, Plate, and General Purpose media (HPRG770, Thermo Fisher Scientific), and incubated for 48 hours. 0.5% DMSO was selected as vehicle control to balance the requisite need of DMSO in HepaRG cultures to maintain differentiation (for example, baseline metabolism, proportions of hepatocytes vs. cholangiocytes), while enabling further hepatic receptor pathway activation (for example, PXR and CAR) in response to chemical exposure. 48 hours after plating, the culture medium was replaced with HepaRG Serum-Free Incudtion Media. Cells were exposed to each test chemical in duplicate and maintained in CO2 incubators for another 48 hours. Chemical plates were thawed to room temperature and 200x concentrations of treatment groups were prepared. 8-point conentration-reponse curves were made with the highest exposure at 100 uM, followed by half-log dilutions, all in 0.5% DMSO. Each test plate contained variouse controls, induction positive controls (1mM phenobarbital), cytotoxicity positive controls ([…] aflatoxin B1), vehicle controls (0.5% DMSO), and total lysis controls (0.5% DMSO). Cell morphology images were taken using an Essen IncuCyte FLR automated microscope, with six 96-well plates imaged in about 24 minutes. Images were captured and exported and JPEG files. Spent culture media was transfered to black-well plates for the LDH assay, and remaining media was sorted at -80 C for later use. Cells were treated with RLT buffer and frozen until shipped for gene expression analysis. Total RNA was isolated from the cell suspension in 75 uL of Buffer RLT (Qiagen, Germantown, MD 20874) by Quintiles/Expression Analysis (Durham, NC) using a custom isolation procedure. Total RNA from each plate well was transferred to a preamplification plate. Fluidigm's 96.96 Dynamic ArrayTM (Fluidigm, Amsterdam, the Netherlands) technology was used for gene expression analyses by quantitative reverse transcription polymerase chain reaction (qRT-PCR, performed by Quintiles/Expression Analysis, Durham, NC)89. Standard TaqManTM Assays (Applied Biosystems/ThermoFisher Scientific, Foster City, CA) were used to assess the expression of 93 genes selected based on their selectivity and sensitivity to important hepatic receptors known to be modulated by environmental chemicals; importance in human hepatocyte functionality; and hepatotoxicity. […]

outcome, inactive:
CCOCCOCCOCCO
O=c1[nH]c2ccc(S(=O)CCN3CCC(Cc4ccc(F)cc4)CC3)cc2o1 (stereo not given)
CC[C@H]1OC(=O)[C@H](C)[C@@H](O[C@H]2C[C@@](C)(OC)[C@@H](O)[C@H](C)O2)[C@H](C)[C@@H](O[C@@H]2O[C@H](C)C[C@H](N(C)C)[C@H]2O)[C@](C)(O)C[C@@H](C)C(=O)[C@H](C)[C@@H](O)[C@]1(C)O
CC(C)=CCCC(C)=CC=O
CC(C)CC(C)(O)C#CC(C)(O)CC(C)C (stereo not given)
CC(=O)OC[C@H]1O[C@@](COC(C)=O)(O[C@H]2O[C@H](COC(C)=O)[C@@H](OC(C)=O)[C@H](OC(C)=O)[C@H]2OC(C)=O)[C@@H](OC(C)=O)[C@@H]1OC(C)=O
CC(=O)c1ccc2c(c1)[C@H](NC(=O)c1ccc(F)cc1)[C@@H](O)C(C)(C)O2
CCCCC(CC)COC(=O)c1ccc(C(=O)OCC(CC)CCCC)cc1 (stereo not given)
C[C@](N)(Cc1ccc(O)c(O)c1)C(=O)O
Cc1c(-c2cccnc2)c2ccccc2n1CCCCC(=O)O
CCCCCCCCO
CCCC(=O)OCC
Cc1ccc(O)cc1
CCCCC(CC)COC(=O)CCCCCCCCC(=O)OCC(CC)CCCC (stereo not given)
O=C(O)CC(O)C(=O)O (stereo not given)
NC(=O)NO
C1=CCCC=CCCC=CCC1
CCCCCCc1ccc(O)cc1O
Nc1cccc(N)c1
Cc1ccc(S(=O)(=O)O)cc1C
O=C(O)c1cccc(Oc2ccccc2)c1
CCOCCO
C=CCCCCCCCCC(=O)O
CC(C)=CCC/C(C)=C\CO
CC(C)=CCC/C(C)=C/CO
CCn1nc(Cc2ccccc2)cc1C1CCN(C[C@H]2C[C@H](N(C)[C@@H](C(=O)O)C(C)C)C[C@@H]2c2cccc(F)c2)CC1
CCOC(=O)COc1ccc2c(c1)CC(NCC(O)c1cccc(Cl)c1)CC2 (stereo not given)
COCCOCCOCCOC

AC50, active:
COCCOc1cc2cc(C(=O)NC3CCN(C(C)C)CC3)n(CC(=O)Nc3ccc(Cl)cn3)c2cn1 59.5 µM
CCCN(C1CCN(C(=O)C2CCNCC2)CC1)[C@@H]1CCc2ccc(OC)cc2C1 70 µM
Cn1c(=O)cc(Oc2ccc(F)cc2F)c2cnc(NCC(C)(C)O)nc21 12.7 µM
Cn1cnc([N+](=O)[O-])c1Sc1ncnc2nc[nH]c12 11.2 µM
Cc1[nH]cnc1C[C@H]1CCc2c(C)c3ccccc3n2C1=O 22.7 µM
O=P(OC(CCl)CCl)(OC(CCl)CCl)OC(CCl)CCl 66.6 µM
CCOc1cccc(-n2cc(C(=O)N3CCN(c4cc(C(=O)O)c5ccccc5c4)CC3)nc2-c2ccc(C)cc2)c1 35.5 µM
O=C(CCCCCCCCc1cccnc1)N1CCC(C=C(c2ccccc2)c2ccccc2)CC1 14.3 µM
COc1ccc(-n2nc(C(F)F)cc2-c2ccc(S(C)=O)cc2)cc1 (stereo not given) 17.3 µM
Cc1ccc(N)cc1O 50 µM
CCC(C)(C)C(=O)O[C@H]1C[C@@H](C)C=C2C=C[C@H](C)[C@H](CC[C@@H]3C[C@@H](O)CC(=O)O3)[C@H]21 50 µM
CC[C@H](C)C(=O)O[C@H]1C[C@@H](C)C=C2C=C[C@H](C)[C@H](CC[C@@H]3C[C@@H](O)CC(=O)O3)[C@H]21 50 µM
